Test results reported in PubChem BioAssay AID2517 (National Center for Advancing Translational Sciences (NCATS), 2010).
“And” between values parts separate entries of the source, which are not always exact repeats. Equal entries are not always repeated. In all, about 350,000 compounds went through this assay and about 1,200 (0.34%) were called active. Inconclusive results (about 3%) are left out. This is one part of a sample in which actives are shown more often than they occur. The call rests on the fitted dose curve; in most records, active means well fitted inhibition curve with a large enough effect; inconclusive means small, poorly fitted or top-dose-only effect; inactive means no such curve, though single readings can be large or run the other way. The source holds several records for some structures; these can differ, active in one and inactive in another.

Biological target: DNA repair nuclease/redox regulator APEX1 (Homo sapiens) (UniProt P27695)
Test: qHTS Assay for Inhibitors of the Human Apurinic/apyrimidinic Endonuclease 1 (APE1); further: nearly all actives have a fitted effect of over 55% in size;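 on activity change, negative = inhibition: plate controls were vehicle for no effect and reference inhibitor for full effect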
Conditions: recombinant APE1, TAMRA/BHQ-2 abasic DNA cleavage fluorescence; activity change, negative = inhibition: at 65.8 µM (top of the series)
Procedure, shortened: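 Measures dequenching upon AP-site incision of a 5'-TAMRA/3'-BHQ-2 THF-containing duplex, 50 nM; human APE1 0.75 nM after 15 min room-temperature exposure to compound; kinetic three-point read at one-minute spacing.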
Potency means the concentration at half of the fitted maximal effect.

Chain of DNA repair nuclease/redox regulator APEX1 (Homo sapiens) (P27695 whole entry, looked up): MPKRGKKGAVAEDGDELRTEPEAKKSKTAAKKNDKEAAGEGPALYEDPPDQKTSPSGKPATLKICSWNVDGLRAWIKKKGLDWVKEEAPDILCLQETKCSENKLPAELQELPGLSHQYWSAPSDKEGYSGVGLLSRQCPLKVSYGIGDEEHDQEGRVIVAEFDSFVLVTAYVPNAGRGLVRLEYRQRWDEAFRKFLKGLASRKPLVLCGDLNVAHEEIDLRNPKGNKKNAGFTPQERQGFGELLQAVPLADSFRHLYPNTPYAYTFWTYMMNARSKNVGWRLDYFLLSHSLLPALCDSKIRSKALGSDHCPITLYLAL

SMILES | activity change, negative = inhibition | Potency
CC[C@@]12C=C(/C=C/c3ccccc3)[C@](CC)(C1)[C@H](c1ccccc1)CC2=O | 17.2% (inactive) | –
COC(=O)C/C=C/[C@@H](C)[C@H](NC(=O)OCC(Cl)(Cl)Cl)c1ccccc1 | 3.41% (inactive) | –
Cc1sc2nc(CSCC(=O)NC3CCCCC3)[nH]c(=O)c2c1C | -5.32% (inactive) | –
COc1c(O)cc2oc(-c3ccc(O)c(O)c3)cc(=O)c2c1O | – | 7.08 µM (active)
COc1ccc(C(=O)N2CCC3(CC2)CCN(c2ccccn2)CC3)cc1 | 4.46% (inactive) | –
C=C(C(C)=O)C(O)c1ccc([N+](=O)[O-])cc1 (configuration not stated) | -1.09% (inactive) | –
COC(=O)[C@@H]1C[C@@]2(O)[C@H](O)[C@H](O)[C@H](O)C[C@H]2N1CC1CCCCC1 | -5.46% (inactive) | –
CCOC(=O)C1=C(C)N=C2c3ccccc3C(=O)C2C1c1ccc(Br)cc1 (configuration not stated) | -2.57% (inactive) | –
CN1CCN2c3ccccc3Cc3ccccc3[C@@H]2C1 | – | inactive
COc1ccc(/C=C/NC(=O)c2ccc(OC)cc2)cc1 | 3.93% [at 12.4 µM] (inactive) | –
C/C(CCN1CCCCc2nc(C)c(C)cc21)=N\O[C@@H](C)c1cn([C@@H]2COC[C@@H]2O)nn1 | 11.9% [at 12.4 µM] (inactive) | –
COc1cccc(Cn2c(=O)cnc3cncnc32)c1 | -0.484% (inactive) | –
Cc1ccc(CNc2ccc(N3CCN(C(=O)OC(C)(C)C)CC3)cc2)cc1 | -2.24% (inactive) | –
O=C(CSc1nnc(-c2cccc([S+](=O)([O-])N3CCCC3)c2)n1-c1ccccc1)Nc1cccc(C(F)(F)F)c1 | 6.08% (inactive) | –
O=C(c1ccncc1)N1CCC2(CCCN(C(c3ccccc3)c3ccccc3)C2)CC1 | -0.643% (inactive) | –
O=C(CCC1CCCN(C(=O)Cc2ccc(F)cc2)C1)N1CCN(c2ccccn2)CC1 (configuration not stated) | 2.95% (inactive) | –
Cc1ccc(C(=O)NNC(=O)c2cc3cc4ccccc4nc3s2)cc1 | – | 22.4 µM (active)
CCCCCCCC/C=C\CCCCCCCC(=O)NCC(=O)O | 4.31% (inactive) | –
CC(C)(C)OC(=O)C[C@@H]1C/C=C\C[C@@H](CC(=O)N(CCO)Cc2ccccc2)C(=O)N[C@H](Cc2ccccc2)COC1=O | -32.1% (inactive) | –
C=CC1=C2C=C(C3CC3)N(CC(C)C)C=C2C(=O)C(C)(OC(=O)c2ccco2)C1=O (configuration not stated) | -5.75% [at 12.4 µM] (inactive) | –
O=C1CSc2ccc(C(=O)NCc3ccccn3)cc2N1 | 6.27% (inactive) | –
C[C@H]1Cc2c(-c3ccccc3)nc3c(c2CO1)CN(C(=O)C1CC1)CC3 | -1.16% [at 12.4 µM] (inactive) | –

SMILES | activity change, negative = inhibition | Potency
CC(=O)Oc1c2c(c3c(c1CC=C(C)C)O[C@@]14C(=CC5CC1C(C)(C)OC4(C/C=C(\C)C(=O)O)C5=O)C3=O)OC(C)(CCC=C(C)C)C=C2 (some centres not stated) | -5.43% (inactive) | –
CN[C@@H]1[C@H](O[C@H]2[C@H](O[C@H]3[C@H](O)[C@@H](O)[C@H](N=C(N)N)[C@@H](O)[C@@H]3N=C(N)N)O[C@@H](C)[C@]2(O)CO)O[C@@H](CO)[C@H](O)[C@H]1O | 0.585% (inactive) | –
COc1ccc(-c2nc3c(c4c2C[C@H](c2ccccc2)OC4)CN(C(=O)c2cccnc2)CC3)c(C)c1 | -2.55% [at 12.4 µM] (inactive) | –
C=C1CCN(C(CC(C)C)C(=O)N2CCOCC2)S(=O)(=O)c2ccccc21 (configuration not stated) | 2.97% (inactive) | –
CC(C)C(=O)Nc1c(O)c2ccccc2[nH]c1=O | -2.89% (inactive) | –
C1CCC2OC2C1 (configuration not stated) | -0.558% (inactive) | –
COc1ccc(OC)c(NC(=O)N[C@H](Cc2ccccc2)C(=O)NN)c1 | 10.3% (inactive) | –
O=C(CCc1n[nH]c(=O)[nH]c1=O)N/N=C/c1ccc(Br)o1 | -7.77% (inactive) | –
CCCn1c(-c2ccc(F)cc2)nc2c(NC3CCN(Cc4ccccc4)C3)nc(C)nc21 (configuration not stated) | 7.5% (inactive) | –
Cc1cccc2c3c(ccc12)C1=C(C(=O)C3=O)C(C)CO1 (configuration not stated) | 9.79% (inactive) | –
O=C(CSc1nnc(-c2ccco2)n1-c1ccccc1)NCCc1ccccc1 | -4.34% (inactive) | –
CC[C@H](C)[C@@H](NC(=O)O[C@@H]1C(=O)c2cc(OC)ccc2O[C@H]1c1cccc(OC)c1)C(=O)OC | -2.71% (inactive) | –
Cc1ccc(NC(=O)O[C@@H]2C(=O)c3cc(Br)ccc3O[C@H]2c2ccc3c(c2)OCO3)cc1Br | 0.243% (inactive) | –
Cc1cc(C)cc(OCC(=O)NC(C)c2ccccc2)c1 (configuration not stated) | -52.8% (active) | –
CCCCC/C=C\C/C=C\CCCCCCCCCC(N)=O | 3.71% (inactive) | –
O=C(CCS(=O)(=O)c1ccc(Br)cc1)NCCc1ccc(Cl)cc1 | -4.92% (inactive) | –
O=C1c2cccc3cccc(c23)C(=O)N1CCCCCc1n[nH]c(=S)o1 | 10.6% (inactive) | –
OC[C@H]1O[C@@H](n2cnc3c(NC4CCCC4)ncnc32)[C@H](O)[C@H]1O | -5.52% (inactive) | –
O=C(c1ccco1)N1CCC[C@@]2(CCN(c3ccccc3)C2)C1 | 2.31% (inactive) | –
CCCCc1nn(-c2ccccc2C(F)(F)F)c(=O)n1Cc1ccc(-c2ccccc2S(=O)(=O)NC(=O)c2sccc2C)cc1 | -6.08% (inactive) | –
C=CCNc1oc(-c2cccnc2)nc1C#N | 24.9% (inactive) | –
O=C(Cc1c(O)c2ccccc2[nH]c1=O)NCc1ccccc1 | -2.72% (inactive) | –

SMILES | activity change, negative = inhibition | Potency
COCCNC(=O)Nc1ccc2nc(-c3ccco3)c(-c3ccco3)nc2c1 | – | 6.31 µM (active)
COc1ccc(C2=Nn3c(nnc3-c3ccccc3F)SC2)cc1OC | -5.88% (inactive) | –
CC[C@H](C)[C@H](NC(=O)[C@H](Cc1ccc(O)cc1)NC(=O)[C@@H](NC(=O)[C@H](CCCN=C(N)N)NC(=O)[C@@H](N)CC(=O)O)C(C)C)C(=O)N[C@@H](Cc1cnc[nH]1)C(=O)N1CCC[C@H]1C(=O)N[C@@H](Cc1ccccc1)C(=O)O | 13.4% (inactive) | –
O=C1C(c2[nH]c3ccccc3c2O)=Nc2ccccc21 | – | 7.94 µM (active) and 3.98 µM (active)
CCCCC/C=C\C/C=C\CCCCCCCCCC(=O)NCC(=O)O | 3.32% (inactive) | –
Cc1nn(CC(=O)Nc2ccc3c(c2)OCO3)c(C)c1[N+](=O)[O-] | 2.88% (inactive) | –
C=C/C1=C/Cc2ccccc2[C@H](C[N+](=O)[O-])C(C(=O)OC)(C(=O)OC)C1 | -2.02% (inactive) | –
CCNc1ccc(C(=O)OCC(=O)N2c3ccccc3NC(=O)C2(C)C)cc1[N+](=O)[O-] | 3.79% (inactive) | –
O=C(O)CC(C(=O)O)C(CC(=O)O)C(=O)O (configuration not stated) | 15.8% (inactive) | –
COc1ccc(Cl)cc1NC(=O)CCS(=O)(=O)c1ccc(Br)cc1 | – | 11.9 µM (active)
CC/C=C/C/C=C/C/C=C/CCCCCCCC(=O)OCC | -3.48% (inactive) | –
Cc1ccc(N=C2NC(=O)/C(=C/C=C/c3ccco3)S2)cc1C | – | 28.2 µM (active)
Oc1ccc(O)c2c(O)cccc12 | – | 1.78 µM (active)
C=C[C@](C)(O)CCC1C(=C)CCC2[C@@](C)(CO)CCC[C@@]12C (some centres not stated) | -0.9% (inactive) | –
CCCCC[C@H](O)/C=C/[C@@H]1[C@@H](CC(=O)CCC(=O)O)[C@@H](O)C[C@H]1O | 1.56% (inactive) | –
Clc1ccc(CSc2nnc3c(n2)[nH]c2ccccc23)cc1 | -0.131% (inactive) | –
COc1cccc(-c2cc(NCCc3c[nH]c4ccc(OC)cc34)ncn2)c1 | 3.71% (inactive) | –
COc1cc([C@H](Cc2ccccc2)NC(C)=O)oc(=O)c1 | – | 28.2 µM (active)
O=c1c(-c2cc(F)cc(F)c2)nc2cnc(Oc3ccccc3)nc2n1C[C@H]1CCCO1 | 3.92% (inactive) | –
O=C(NCc1ccccn1)c1ccc2nc(-c3ccco3)c(-c3ccco3)nc2c1 | – | 10 µM (active)
O=C(CCC1CCCN(C(=O)c2ccc(F)c(F)c2)C1)N1CCN(c2ccccn2)CC1 (configuration not stated) | 5.21% (inactive) | –
C=C1C([C@@]2(C)C(OC(C)=O)CC(=O)O[C@@](C)(COC(C)=O)C2CC(=O)OC)C(OC=O)C(OC(=O)C(O)C(C)CC)[C@]2(C)C(c3ccoc3)CC(=O)C12O (some centres not stated) | -3.23% (inactive) | –

SMILES | activity change, negative = inhibition | Potency
C=CC(C1=CC(=O)C=CC1=O)c1ccc(O)cc1 (configuration not stated) | 0.838% (inactive) | –
CCOC(=O)C1=NO[C@@]2(C=C(Br)C(=O)[C@H]3O[C@H]32)C1 | – | 7.94 µM (active)
COCCNC(=O)c1snc2ccc(Cl)cc12 | -2.23% (inactive) | –
C=C1C(=O)C23C(O)C1CCC2[C@]12COC3(O)C(O)C1C(C)(C)CC[C@H]2O (some centres not stated) | -2.57% (inactive) | –
Cc1ccc(OCCCC(=O)NC(C)c2ccccc2)c(C)c1 (configuration not stated) | 0.614% (inactive) | –
COc1cccc(/C=C2/SC(=S)N(CC(=O)NC3C=CS(=O)(=O)C3)C2=O)c1 (configuration not stated) | 37.3% (inactive) | –
C=CCOC(=O)COCCC(C)C | 16.3% (inactive) | –
C[C@@H]1O[C@@H](O[C@@H]2[C@@H](O)[C@H](OCCc3ccc(O)c(O)c3)O[C@H](CO[C@@H]3O[C@H](CO)[C@@H](O)[C@H](O)[C@H]3O)[C@H]2OC(=O)/C=C/c2ccc(O)c(O)c2)[C@H](O)[C@H](O)[C@H]1O | -8.3% (inactive) | –
O=C(O)c1ccc(/C=C2/SC(=S)N(c3cccc(C(F)(F)F)c3)C2=O)cc1 | 20.2% (inactive) | –
O=C(Nc1ccccc1)/C(=C\c1ccco1)NC(=O)c1ccco1 | 39.5% (inactive) | –
CNS(=O)(=O)c1cccc(C(=O)OCC(=O)N2c3ccccc3NC(=O)C2(C)C)c1 | – | 15 µM (active)
O=C(c1cc(C(F)(F)F)cc(C(F)(F)F)c1)N1CCC2(CCCN(c3ccccn3)C2)CC1 | 2.05% (inactive) | –
CC(C)CO | 2.7% (inactive) | –
N#Cc1ccc(CN2CCCC3(CCN(C(=O)c4ccco4)CC3)C2)cc1 | -2.4% (inactive) | –
Cc1ccccc1OCCC(=O)OCC(=O)NC(C)c1ccccc1 (configuration not stated) | 0.618% (inactive) | –
C=CC1=C(C(=O)O)N2C(=O)[C@@H](NC(=O)/C(=N\OCC(=O)O)c3csc(N)n3)[C@H]2SC1 | – | 11.9 µM (active)
CC(C)(C)OC(=O)C[C@@H]1C/C=C\C[C@@H](CC(=O)NCCO)C(=O)N[C@H](Cc2c[nH]c3ccccc23)COC1=O | – | 15 µM (active)
Oc1cc(O)c2c(c1)OC(c1ccc(O)c(O)c1)C(O)C2 (configuration not stated) | – | inactive and 3.16 µM (active)
COC(=O)C1(C)C=CC2(CCCCC2)N1C(C)=O (configuration not stated) | 10.3% (inactive) | –
C=Cc1ccc(C(=O)N2CCCC(CCC(=O)N3CCN(c4ccccn4)CC3)C2)cc1 (configuration not stated) | – | 0.67 µM (active)
CC[C@H](C)[C@H](NC(=O)[C@H](CCCNC(=N)N)NC(=O)[C@H](CCCNC(=N)N)NC(=O)[C@H](CC(C)C)NC(=O)[C@H](Cc1ccccc1)NC(=O)CNC(=O)CNC(=O)[C@@H](N)Cc1ccc(O)cc1)C(=O)N[C@@H](CCCNC(=N)N)C(=O)N1CCC[C@H]1C(=O)N[C@@H](CCCCN)C(=O)N[C@@H](CC(C)C)C(=O)N[C@@H](CCCCN)C(=O)N[C@@H](Cc1c[nH]c2ccccc12)C(=O)N[C@@H](CC(=O)O)C(=O)N[C@@H](CC(N)=O)C(=O)N[C@@H](CCC(N)=O)C(=O)O | -1.98% (inactive) | –
